# Records with an inconclusive call do not appear. The source made the active and inactive calls. Rule for the calls: active = hit-call score of the fitted dose curve at least 0.9, where 1 is the maximum; inconclusive = response in the unintended direction; inactive = score below 0.9.
# Molecular target: human Vitamin D Receptor (VDR), VDR (gene 7421) (UniProt P11473)
# Test: ATG_VDR_TRANS: Attagene TRANS-FACTORIAL HepG2 Assay for human Vitamin D Receptor (VDR) (AID 2283022)
# Summary of the method: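 HepG2 cells were transiently transfected with multiple GAL4-UAS reporter units, so signal reflects exogenous chimeric receptor-Gal4 activity. After 24 h compound exposure, reporter mRNA was measured by RT-PCR, fluorescent labelling and capillary electrophoresis, fitted for gain of signal versus DMSO.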
# Chain of human Vitamin D Receptor (VDR), VDR (gene 7421) (P11473 whole entry, looked up): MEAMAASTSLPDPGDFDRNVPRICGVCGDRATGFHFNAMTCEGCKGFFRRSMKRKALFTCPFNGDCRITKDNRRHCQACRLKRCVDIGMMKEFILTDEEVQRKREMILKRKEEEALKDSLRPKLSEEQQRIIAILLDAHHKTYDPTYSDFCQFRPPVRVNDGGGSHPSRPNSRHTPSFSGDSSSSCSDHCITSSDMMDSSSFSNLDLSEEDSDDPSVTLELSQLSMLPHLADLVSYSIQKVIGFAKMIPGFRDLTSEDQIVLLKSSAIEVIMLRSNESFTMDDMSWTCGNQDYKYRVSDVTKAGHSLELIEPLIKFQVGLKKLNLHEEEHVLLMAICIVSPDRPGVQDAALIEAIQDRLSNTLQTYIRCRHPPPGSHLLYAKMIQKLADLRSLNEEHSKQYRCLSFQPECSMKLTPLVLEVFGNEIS
row,SMILES,outcome
1,CN(C)C,inactive
2,CCCCOCCOC(=O)c1ccccc1C(=O)OCCOCCCC,inactive
3,C=CC(C)(CCC=C(C)C)OC(=O)CC (configuration not stated),inactive
4,CCc1cccc(O)c1,inactive
5,OCCCO,inactive
6,Cc1ccccc1S,inactive
7,O=C1OCc2ccccc21,inactive
8,NS(=O)(=O)c1cc(C(=O)O)c(NCc2ccco2)cc1Cl,inactive
9,CC1=C(C=O)C(C)(C)CCC1,inactive
10,CCCCCC(=O)O[C@]1(C(C)=O)CC[C@H]2[C@@H]3CCC4=CC(=O)CC[C@]4(C)[C@H]3CC[C@@]21C,inactive
11,CC(=O)C1C(=O)C=C(C)OC1=O (configuration not stated),inactive
12,CCNC(=S)NCC,inactive
13,C=C/C(C)=C/C/C=C(\C)CCC=C(C)C,inactive
14,CC/C=C\C#N,inactive
15,CCCCCCCCCCCCCCCCCC(=O)OCCCCCCCCCCCCCC(C)C,inactive
16,CN(C)c1ccc(C=O)cc1,inactive
17,CCCCCCCC(=O)N(C)C,inactive
18,CC(C)CCOC(=O)CC(C)C,inactive
19,COc1ccc(N)c(C)c1,inactive

row,SMILES,outcome
1,CC(=O)CC(=O)N(C)C,inactive
2,CCCO,inactive
3,CC1=CC[C@@H]2C[C@H]1C2(C)C,inactive
4,[Cl][Dy]([Cl])[Cl],inactive
5,CCOC(=O)COC(=O)c1ccccc1C(=O)OCC,inactive
6,OCC=Cc1ccccc1,inactive
7,CC/C=C\CCOC(=O)C(C)C,inactive
8,CCC(C)(C)c1cc(O)c(C(C)(C)CC)cc1O,inactive
9,O=S(=O)(O)CCCN1CCOCC1,inactive
10,Cc1ccncc1,inactive
11,CCCC1CCOC(C)S1 (configuration not stated),inactive
12,O=C(O)c1cccc(Cl)n1,inactive
13,CC(=O)C1=C(C)[C@@H]2C[C@@]3(C1)[C@H](C)CC[C@H]3C2(C)C,inactive
14,CC(=O)Nc1cc(S(=O)(=O)O)cc2cc(S(=O)(=O)O)c(N=Nc3ccccc3)c(O)c12,inactive
15,CC1=CC[C@@H](C(C)(C)O)CC1,inactive
16,CCCCC/C=C\C=C\C(=O)OCC,inactive
17,CCCc1ccc(N)cc1,inactive
18,CCCCN(CCCC)CCCCCCN(CCCC)CCCC,inactive
